# Experimental data taken from PubChem BioAssay AID1671202 (University of Kansas High Throughput Screening Laboratory, 2021).
# Several values for one entry are separate records, joined by “and”; a condition that tells them apart may be missing. Identical values can stand only once. About 6,900 (3.6%) of roughly 190,000 compounds were called active. This excerpt belongs to a sample that is enriched for actives. Values without a mark were called inactive. Cut-off read from the data, not from the text of the source: active = inhibition above about 50%; inactive = the rest.
# Molecular target: Huntingtin (Homo sapiens) (UniProt P42858)
# Sequence (P42858 whole entry, looked up, stated change not applied): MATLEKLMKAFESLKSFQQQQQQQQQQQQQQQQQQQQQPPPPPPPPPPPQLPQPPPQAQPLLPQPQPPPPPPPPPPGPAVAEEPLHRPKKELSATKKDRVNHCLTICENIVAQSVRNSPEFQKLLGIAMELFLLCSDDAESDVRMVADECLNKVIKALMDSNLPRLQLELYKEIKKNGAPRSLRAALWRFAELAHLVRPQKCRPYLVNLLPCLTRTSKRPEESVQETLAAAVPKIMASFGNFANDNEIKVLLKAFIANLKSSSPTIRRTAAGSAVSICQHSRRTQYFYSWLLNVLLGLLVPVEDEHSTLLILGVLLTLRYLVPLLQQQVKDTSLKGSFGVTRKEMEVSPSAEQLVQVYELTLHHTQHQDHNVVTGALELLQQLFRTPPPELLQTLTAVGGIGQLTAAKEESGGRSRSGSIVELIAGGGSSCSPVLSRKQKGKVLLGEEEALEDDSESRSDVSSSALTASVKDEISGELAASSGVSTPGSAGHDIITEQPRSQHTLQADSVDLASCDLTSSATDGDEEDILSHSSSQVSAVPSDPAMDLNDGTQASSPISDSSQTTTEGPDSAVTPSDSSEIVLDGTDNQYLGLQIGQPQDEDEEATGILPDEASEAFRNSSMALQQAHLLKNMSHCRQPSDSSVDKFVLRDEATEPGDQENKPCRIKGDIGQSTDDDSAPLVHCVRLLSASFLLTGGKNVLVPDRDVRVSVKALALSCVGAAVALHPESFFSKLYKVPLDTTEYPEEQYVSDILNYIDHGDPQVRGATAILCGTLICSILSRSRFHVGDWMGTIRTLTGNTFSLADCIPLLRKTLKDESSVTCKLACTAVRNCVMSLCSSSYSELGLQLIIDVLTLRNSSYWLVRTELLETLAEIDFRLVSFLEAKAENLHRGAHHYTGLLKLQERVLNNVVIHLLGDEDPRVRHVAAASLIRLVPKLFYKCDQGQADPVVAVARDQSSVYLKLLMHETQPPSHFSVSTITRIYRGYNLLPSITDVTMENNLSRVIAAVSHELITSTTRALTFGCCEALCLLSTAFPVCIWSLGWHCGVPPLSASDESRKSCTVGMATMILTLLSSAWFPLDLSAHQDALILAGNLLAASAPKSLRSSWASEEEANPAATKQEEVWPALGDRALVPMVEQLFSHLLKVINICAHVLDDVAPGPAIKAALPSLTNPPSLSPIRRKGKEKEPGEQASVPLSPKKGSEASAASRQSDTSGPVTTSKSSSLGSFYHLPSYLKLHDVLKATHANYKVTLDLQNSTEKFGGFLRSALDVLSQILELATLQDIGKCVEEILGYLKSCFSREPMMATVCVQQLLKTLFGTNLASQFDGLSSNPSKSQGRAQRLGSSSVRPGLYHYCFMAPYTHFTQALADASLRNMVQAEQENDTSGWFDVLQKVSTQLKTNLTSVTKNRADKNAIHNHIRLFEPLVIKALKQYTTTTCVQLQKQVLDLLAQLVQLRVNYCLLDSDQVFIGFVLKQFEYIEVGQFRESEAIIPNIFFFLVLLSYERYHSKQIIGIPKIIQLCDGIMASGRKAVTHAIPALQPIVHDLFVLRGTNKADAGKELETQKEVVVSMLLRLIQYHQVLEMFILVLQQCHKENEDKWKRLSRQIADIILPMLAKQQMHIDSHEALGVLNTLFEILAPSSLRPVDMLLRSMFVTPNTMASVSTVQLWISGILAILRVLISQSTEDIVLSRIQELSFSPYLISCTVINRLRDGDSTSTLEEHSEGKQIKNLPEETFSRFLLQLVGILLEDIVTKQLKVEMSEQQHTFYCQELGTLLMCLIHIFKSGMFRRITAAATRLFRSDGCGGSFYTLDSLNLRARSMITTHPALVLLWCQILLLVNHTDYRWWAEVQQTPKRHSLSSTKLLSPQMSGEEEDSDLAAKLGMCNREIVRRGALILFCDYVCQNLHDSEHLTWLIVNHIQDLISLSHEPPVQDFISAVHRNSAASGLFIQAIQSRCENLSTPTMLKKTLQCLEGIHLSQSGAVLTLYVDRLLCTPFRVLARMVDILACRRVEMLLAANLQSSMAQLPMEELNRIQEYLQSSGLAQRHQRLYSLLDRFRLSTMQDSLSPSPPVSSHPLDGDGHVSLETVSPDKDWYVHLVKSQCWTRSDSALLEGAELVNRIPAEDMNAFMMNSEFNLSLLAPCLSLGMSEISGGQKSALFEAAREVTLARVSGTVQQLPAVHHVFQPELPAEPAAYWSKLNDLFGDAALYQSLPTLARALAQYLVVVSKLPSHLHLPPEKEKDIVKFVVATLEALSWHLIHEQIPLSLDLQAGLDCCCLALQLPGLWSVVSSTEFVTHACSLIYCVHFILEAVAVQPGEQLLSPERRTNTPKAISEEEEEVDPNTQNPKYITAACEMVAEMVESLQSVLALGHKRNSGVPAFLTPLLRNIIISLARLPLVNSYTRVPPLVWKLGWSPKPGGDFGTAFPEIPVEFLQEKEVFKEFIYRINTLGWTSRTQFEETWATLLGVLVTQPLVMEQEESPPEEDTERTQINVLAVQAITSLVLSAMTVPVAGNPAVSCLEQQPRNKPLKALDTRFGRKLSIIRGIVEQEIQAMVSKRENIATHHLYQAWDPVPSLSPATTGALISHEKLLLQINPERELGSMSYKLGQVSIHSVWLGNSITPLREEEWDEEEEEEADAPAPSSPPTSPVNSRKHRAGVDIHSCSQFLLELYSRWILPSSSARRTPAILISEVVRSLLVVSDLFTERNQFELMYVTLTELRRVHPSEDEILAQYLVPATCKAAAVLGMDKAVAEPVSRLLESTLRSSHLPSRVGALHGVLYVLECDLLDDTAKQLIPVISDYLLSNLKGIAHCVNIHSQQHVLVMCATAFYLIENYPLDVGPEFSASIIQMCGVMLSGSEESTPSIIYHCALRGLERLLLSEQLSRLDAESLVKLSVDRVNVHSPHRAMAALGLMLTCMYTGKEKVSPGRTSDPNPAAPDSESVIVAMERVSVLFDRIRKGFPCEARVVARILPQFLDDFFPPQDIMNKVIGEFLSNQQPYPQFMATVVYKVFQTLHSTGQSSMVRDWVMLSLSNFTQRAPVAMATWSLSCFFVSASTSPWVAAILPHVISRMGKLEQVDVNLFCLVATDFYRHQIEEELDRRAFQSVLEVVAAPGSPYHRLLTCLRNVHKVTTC
# Assay: mutant huntingtin-calmodulin interaction inhibitors – biochemical, AlphaScreen, primary screen (AID 1671202);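 note: 0% = both proteins with DMSO and 100% = one protein alone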
# Details: AlphaScreen His-mHTT/GST-CaM binding, luminescence; at 15 µM, hits give high values
row,Compound,inhibition
1,CC1CN(C(=O)COc2cccc3c2OC(C)(C)C3)CC(C)O1 (centres undefined),1.8%
2,COc1ccc(-n2c3c(cc(C(=O)N4CCOCC4)c2=O)C(=O)CC(C)(C)C3)cc1,-1%
3,CCn1c(SCC(=O)Nc2ccc(Br)cc2)nnc1-c1cc(OC)cc(OC)c1,4.9%
4,COc1cc(C=C2C(=O)c3ccccc3C2=O)ccc1OCc1ccccc1,4%
5,COc1ccccc1CC(=O)N1CCc2c(nc3cc(-c4ccccc4Cl)[nH]n3c2=O)C1,53% (active)
6,COc1ccc2nc3sc(C(=O)NCc4ccco4)cc3cc2c1,61% (active)
7,COc1ccc(C(=O)Oc2ccc3c(=O)c(Oc4ccccc4OC)coc3c2)cc1,0.8%
8,Cc1cc(OC(=O)C=Cc2ccccc2)c([N+](=O)[O-])c(=O)[nH]1,7.1%
9,Cc1cc(-c2nnc(NC(=O)C3CC(=O)N(c4ccc(C)c(C)c4)C3)o2)n(C)n1 (centres undefined),90.2% (active)
10,O=C1CC[C@@]23CCCN2C(=O)CCC[C@H]3[C@H]1Cc1ccccc1,1.2%
11,COc1cc(/C=C(\C#N)c2nc3ccccc3[nH]2)ccc1OCC#N,12%
12,O=C(COc1ccc(Cl)cc1Cl)NCCSc1c[nH]c2ccccc12,61% (active)
13,Cc1cc2[nH]c(C(=O)Nc3cc(F)c(F)c(F)c3)c(CN(C)C)c2s1,8.9%
14,COc1ccc(N2C(=O)C3CCCN3C2c2cccs2)cc1 (centres undefined),-7.68%
15,CC(=O)Nc1cc2nn(-c3ccc(Cl)cc3)nc2cc1C,0.6% and -5%
16,COCCN1CCC(N2CCCN(C(=O)c3ccc(C)c(F)c3)CC2)C1=O (centres undefined),7.8%
17,Cc1ccc(C(=O)Nc2ccc(-n3cnnn3)c(C)c2)cc1,-6.6%
18,COCCN=C1Nc2ccccc2NC12CCCN(C(=O)c1cccc(Cl)c1)C2 (centres undefined),65.7% (active)
19,Cc1cc2c(cc1C)NC(c1ccc(Cl)s1)C1=C(CC(C)(C)CC1=O)N2 (centres undefined),51% (active)
20,O=C(NCC(c1cccs1)N1CCOCC1)C(=O)Nc1ccon1 (centres undefined),-10.7%
21,O=C(CSc1nc2ccsc2c(=O)n1Cc1ccccc1F)NC1CCCC1,-3%
22,COc1ccccc1C=C1Oc2cc(C)cc(O)c2C1=O,-4.4%
23,COc1cccc(C(=O)N(CC#N)CC#N)c1,4.4%
24,O=C(NC1CC2CC1N(C(=O)c1cccc(C(F)(F)F)c1)C2)c1cccs1 (centres undefined),0.72%
25,CN(Cc1ccccc1)C(=O)c1ccc(N2CC3CC(C2)c2cccc(=O)n2C3)c([N+](=O)[O-])c1 (centres undefined),9%

row,Compound,inhibition
1,CN(C)CCCN1C(=O)C(=O)C(=C(O)c2ccccc2)C1c1cccc(Br)c1 (centres undefined),-1.6%
2,Cc1cccc(N2CCN(C(=O)CCC3CCCN(C(=O)Nc4ccccc4)C3)CC2)c1C (centres undefined),47%
3,CSc1cccc(NC(=O)NCCNc2cc(-n3ccnc3C)nc(C)n2)c1,99.9% (active)
4,CNC(=O)C1CCN(Cc2cc3ccccc3n2Cc2ccc(F)cc2)CC1,85.1% (active)
5,O=C(NCCc1ccccc1)c1ccc(I)cc1,-3%
6,Cc1ccc(-c2cc3c(N4CCC(C(=O)NCc5cccnc5)CC4)nccn3n2)cc1C,59.9% (active)
7,O=C(CCC(=O)N1CC2CCCN2c2ccccc21)NCCCN1CCCCC1 (centres undefined),7.41%
8,Cc1nc2sccn2c1-c1csc(Nc2ncccn2)n1,3%
9,O=C(c1ccccc1F)N1CCCC(c2ccnc(-c3cccc(F)c3)n2)C1 (centres undefined),1.2%
10,CCOc1ccc(NC(=O)N2CC(C)Oc3ccc(C)cc32)cc1 (centres undefined),1.01%
11,Cc1ccc2occ(C3Nc4cc(C)c(C)cc4NC4=C3C(=O)CC(C)(C)C4)c(=O)c2c1 (centres undefined),19%
12,COc1ccc(NC(=O)N2CC3CC(NS(=O)(=O)c4cccs4)C2C3)c(OC)c1 (centres undefined),9.02%
13,CCNC(=O)N(C)CC(=O)N1N=C(c2ccc(C)c(C)c2)CC1c1ccc(C)cc1 (centres undefined),73.4% (active)
14,N#C/C(=C\c1cccs1)c1nc(-c2ccc3c(c2)OCO3)cs1,-4.4%
15,COc1cccc(CC(=O)Nc2cccn3c(C)nnc23)c1,-2.3%
16,CCc1ccc(/C=C2\C(=O)Nc3ccc(F)cc32)cc1,66% (active)
17,COc1cccc(CN2COc3ccc4c(c3C2)OC(=Cc2cccnc2)C4=O)c1,3.4%
18,O=C(CCC(=O)N1CC2CCCN2c2ccccc21)NCCCN1CCCC1 (centres undefined),71.5% (active)
19,COc1ccc(NC(=O)C[C@H]2C(=O)N(CCc3ccccc3)C[C@@H]2C)cc1,-5.1%
20,Cc1cc(C)c(NC(=O)CNC2CC(C)(C)NC(C)(C)C2)c(C)c1,-6.9%
21,COc1ccc(N2CCN(C(=O)CSCc3ccccc3)CC2)cc1,20.7%
22,CC(=O)N(C)C1(C(=O)NC2CCCCC2)CCCCC1,4%
23,CC(=O)N(C)CC(=O)N1N=C(c2cccs2)CC1c1ccccc1Cl (centres undefined),1.2%
24,N#CC1=C(N)Oc2c(c(=O)[nH]c3ccccc23)C1c1cccs1 (centres undefined),8%
25,N#CC1=C(N)N2CCN3C(N)=C(C#N)C1(c1ccccc1)C23c1ccccc1 (centres undefined),21%

row,Compound,inhibition
1,Cc1ccccc1-c1noc(C2CCCN2C(=O)NCc2ccc(F)cc2)n1 (centres undefined),68.5% (active)
2,CC(=O)NC(Cc1c[nH]c2ccccc12)C(=O)O (centres undefined),3.4%
3,O=[N+]([O-])c1cc(Cl)ccc1N1CCCNCC1,-0.3%
4,Cc1c(C(=O)N2CCN(C)CC2)c(CC(C)C)nn1-c1ccc(Cl)c(Cl)c1,94.8% (active)
5,O=C(Nc1ccccc1O)c1ncn[nH]1,8.9%
6,COc1ccc(C(=O)COc2ccc3c(c2)OC(=Cc2cc(OC)c(OC)c(OC)c2)C3=O)cc1,2.6%
7,CSC1=C(C#N)C(c2cccs2)CC(=O)N1 (centres undefined),-7.7%
8,COc1cccc(C2CC(c3cc(Br)ccc3F)n3nnnc3N2)c1 (centres undefined),4.06%
9,CN1CCc2cc(C(CNC(=O)C(=O)NCc3ccccc3Cl)N(C)C)ccc21 (centres undefined),53.3% (active)
10,CC(C)(C)NC(=O)c1ccc2c(c1)CCN2C(=O)C1CC1,-4.5%
11,Cc1ccc2cc3cc(C(=O)N(C)c4ccc(Br)cc4)oc3nc2c1,-8%
12,COc1ccc(C2CC(c3ccccc3F)=NN2C(=O)CN2CCOCC2)cc1 (centres undefined),50.5% (active)
13,COc1ccccc1-c1nc(C2CCN(C(=O)c3cc4cc(Cl)ccc4[nH]3)CC2)no1,80.8% (active)
14,Cc1cc(C(=O)N2CCOCC2)c2cccc(-c3cccs3)c2n1,-5.8%
15,O=S(=O)(c1cccnc1)N1CCN(c2ccc(-c3cccs3)nn2)CC1,-2.7%
16,O=C(CCCn1c2ccccc2c(=O)c2ccccc21)Nc1ccc(C(F)(F)F)cn1,23%
17,CC(C)(c1ccccc1)c1ccc(OCC(=O)Nc2ncn[nH]2)cc1,16%
18,Cc1ccc(C(=O)N2CCC(n3cnnc3-c3ccccc3)C2)cn1 (centres undefined),-1.7%
19,COCc1noc(C2CCCCN2CC(=O)NCc2cccs2)n1 (centres undefined),0.04%
20,CC1CCCN(C(=O)c2ccc(-c3ccsc3)nc2)C1 (centres undefined),-3.7%
21,COc1cccc(CN2COc3ccc4c(c3C2)OC(=Cc2ccc(OC)c(OC)c2OC)C4=O)c1,35.7%
22,COc1ccccc1C(CCNCc1ccccc1)c1ccc2c(c1)OCO2 (centres undefined),47.4%
23,Cc1cccc(CN2Cc3cccc4c3[C@H](C=CC4)CC2=S)c1,3.5%
24,COc1cccc(/C=C2\SC(=N)N(c3ccc(F)cc3)C2=O)c1,3%
25,O=S1(=O)c2cccc3cccc(c23)N1Cc1cccc(F)c1,-24.4%

row,Compound,inhibition
1,Cc1c(NC(=O)c2cccc([N+](=O)[O-])c2C)cccc1-c1nc2ccccc2[nH]1,16%
2,COc1ccc(CCCN)cc1OC,-2.8%
3,O=C(NCc1cccs1)C1CCN(c2nccn3nc(-c4ccccc4)cc23)CC1,18.6%
4,Cc1ccc(CNC(=O)C2CC(=O)N(C3CCCCC3)C2)cc1 (centres undefined),2.18%
5,Cc1cc(O)c(CN2CCCCC2)c2c1C(=O)C(=Cc1ccncc1)O2,10%
6,CCOc1ccc(CC(=O)N2CC3CC2CC3NC(=O)c2ccccc2)cc1 (centres undefined),5.36%
7,CS(=O)(=O)N1CCc2cc(NC(=O)Nc3cccc(C(F)(F)F)c3)ccc21,16.1%
8,COc1cc(OC)c2c(c1C(CCN1CCCCC1)c1ccc(N(C)C)cc1)OC(=O)CC2c1ccc(N(C)C)cc1 (centres undefined),76.8% (active)
9,Cc1cccc(OCC(=O)N2CCCC(OCc3nc(C)no3)C2)c1 (centres undefined),-7.37%
10,C=CCc1ccc(OCC(=O)NCCC2=CCCCC2)c(OC)c1,-16%
11,O=C(CSc1nnnn1-c1cccc2ccccc12)Nc1ccccc1Cl,-8.1%
12,COc1cc2c(cc1NC(=O)c1ccc(OC)c(OC)c1OC)oc1ccccc12,-2.6%
13,Cc1ccc(CN2CCc3nc(N4CCCC4)ncc3C2)cc1,12.2%
14,CC1=C(C(=O)Nc2ccc(Cl)cc2)C(c2ccc(Cl)cc2Cl)n2ncnc2N1 (centres undefined),59% (active)
15,Cc1ccc(NC(=O)N2CCC3(CC2)Nc2cc(F)ccc2-n2cccc23)c(Cl)c1,31.9%
16,CCC(CC)C(=O)Nc1ccc(Br)cc1F,-9.3%
17,O=C(Nc1ccc2c(c1)OCCO2)N1CCCC1c1ccc(Cl)cc1 (centres undefined),10.2%
18,COc1ccc(NS(=O)(=O)c2ccc(N3C(=O)CCC3=O)cc2)c(OC)c1,-10.9%
19,COc1ccc(C=C2Oc3c(ccc4c3CN(Cc3ccc(OC)c(OC)c3)CO4)C2=O)cc1OC,44%
20,CCOc1ccc(S(=O)(=O)N=C2C=C(Nc3ccc(C)cc3)C(=O)c3ccccc32)cc1,93% (active)
21,O=C(c1ccc(-c2ccsc2)nc1)N1CCOCC1,-3.2%
22,O=C(C1COc2ccccc2O1)N1CCc2c(nc3cc(-c4ccccc4)[nH]n3c2=O)C1 (centres undefined),76.2% (active)
23,CC(=O)c1ccc(NC(=O)CSc2ncc(-c3ccc(C)c(C)c3)o2)cc1,2.5%
24,O=C(Nc1cccc(NC(=O)c2ccccc2[N+](=O)[O-])c1)c1ccccc1Cl,5%
